Assay results reported in PMC4336329 (PLoS ONE, 2015).
The whole screen tested about 310,000 compounds, of which about 14,000 (4.5%) showed an effect of 50% or more. The effect is printed as a negative number. The list comes from a sample in which strong results are over-represented; it also holds similar structures and randomly drawn compounds.

The molecules below were run against human ether-à-go-go-related gene (hERG) potassium channel (human, UniProt Q12809) (assay: primary screen, population patch clamp on CHO cells stably expressing hERG; higher = less effect of the substance).
human ether-à-go-go-related gene (hERG) potassium channel, sequence (Q12809 whole entry, looked up): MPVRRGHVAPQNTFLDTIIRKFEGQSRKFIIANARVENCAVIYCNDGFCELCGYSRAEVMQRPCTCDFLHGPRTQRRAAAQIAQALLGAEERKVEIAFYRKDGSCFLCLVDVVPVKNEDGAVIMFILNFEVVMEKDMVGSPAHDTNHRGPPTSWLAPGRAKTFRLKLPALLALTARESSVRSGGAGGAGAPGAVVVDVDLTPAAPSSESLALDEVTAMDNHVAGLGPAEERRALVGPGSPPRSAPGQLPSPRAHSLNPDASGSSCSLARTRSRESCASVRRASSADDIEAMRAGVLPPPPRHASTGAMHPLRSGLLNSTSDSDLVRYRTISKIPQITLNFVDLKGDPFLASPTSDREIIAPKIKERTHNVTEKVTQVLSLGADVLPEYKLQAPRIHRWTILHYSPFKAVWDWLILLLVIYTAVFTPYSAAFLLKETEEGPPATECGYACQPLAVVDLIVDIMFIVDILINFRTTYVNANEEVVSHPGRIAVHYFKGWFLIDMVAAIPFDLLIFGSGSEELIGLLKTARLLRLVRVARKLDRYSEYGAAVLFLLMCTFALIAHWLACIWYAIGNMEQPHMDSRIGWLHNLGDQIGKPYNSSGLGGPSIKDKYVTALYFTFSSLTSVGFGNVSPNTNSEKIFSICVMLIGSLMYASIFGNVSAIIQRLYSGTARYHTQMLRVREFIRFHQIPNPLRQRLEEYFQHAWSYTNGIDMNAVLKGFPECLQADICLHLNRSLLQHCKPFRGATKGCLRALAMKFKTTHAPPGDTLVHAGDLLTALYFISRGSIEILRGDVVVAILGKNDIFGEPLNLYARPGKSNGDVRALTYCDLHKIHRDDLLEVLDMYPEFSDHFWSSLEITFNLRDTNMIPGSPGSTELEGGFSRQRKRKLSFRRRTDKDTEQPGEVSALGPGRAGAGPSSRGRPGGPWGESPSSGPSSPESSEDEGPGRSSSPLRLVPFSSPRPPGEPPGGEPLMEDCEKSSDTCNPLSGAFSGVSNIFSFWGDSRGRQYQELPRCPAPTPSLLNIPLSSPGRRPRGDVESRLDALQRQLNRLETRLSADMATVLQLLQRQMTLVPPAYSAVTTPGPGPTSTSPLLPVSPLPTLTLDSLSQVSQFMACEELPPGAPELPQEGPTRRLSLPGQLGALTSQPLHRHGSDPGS
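Also: peak tail current of the secondary pulse compared with the same well before compound.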

Structure (SMILES) | hERG current change (%, negative = inhibition) at 10uM [%]
COc1ccccc1C(=O)NNc1ncc(C)s1.Cl | -0.745
CCCCn1c(SCC(N)=O)nc2c(sc3ccccc32)c1=O | -12.4
Cc1cccc(NC(=S)N2CCCN(c3ncccc3[N+](=O)[O-])CC2)c1 | -16.7
CCn1c(Cc2ccccc2)nnc1SCC(=O)Nc1nc(C)c(C)s1 | 9.3
CCO[C@H]1OC(C(=O)O)=C[C@@H](C(C)(C)C)[C@@H]1CCCO | 7.12
CC(C)CNC(=O)CSc1ccc(Cl)cc1 | -3.84
O=C(NCCSc1ccc(Cl)cc1)c1ccc(CN2CCOCC2)cc1 | -58.5
COc1ccc(OC)c(C2=NS(=O)(=O)N(C)C(C(=O)NCc3cccs3)=C2)c1 | -28
CC(C)CN(C(=O)COC(=O)c1ccc(Br)cc1)c1c(N)n(Cc2ccccc2)c(=O)[nH]c1=O | -2.83
O=C(CCN1CCN(C/C=C/c2ccccc2)CC1)Nc1ccc(Cl)cc1 | -78.2
O=C(NCc1ccncc1)c1ccc(NS(=O)(=O)c2cccc([N+](=O)[O-])c2)cc1 | 19.2
COc1cc(CN2CCN(C(C)C)C(CCO)C2)ccc1OCc1ccccc1 (stereo not drawn) | -55.2
CC(=O)c1ccc2c(c1)C1C(Cl)C(Sc3ccccc3[N+](=O)[O-])CC1C(c1ccccc1)N2 (stereo not drawn) | 15.1
Cc1cccc(-n2nc([N+](=O)[O-])c(=NC3CCN(Cc4ccccc4)CC3)n2O)c1 | -66.8
CNC(=O)c1cc2cc(OC)ccc2n1CCN(C)C | -11.6
Cc1ccc(NC(=O)Cn2c(=O)cnc3ccccc32)cc1S(=O)(=O)N1CCCCC1 | -50.8
COc1ccccc1CCNCc1ccc(OC)c(OC)c1OC.O=C(O)C(=O)O | 15.5
O=C(Nc1cccc(C(F)(F)F)c1)C1CCCN(c2ncccn2)C1 (stereo not drawn) | -53.4
CCCc1ccc2oc(C(=O)N3CCN(C4CCS(=O)(=O)C4)CC3)c(C)c2c1 (stereo not drawn) | -51.3
CC1CCCCC1NC(=O)Cn1c(=O)oc2cc(S(=O)(=O)N3CCCC3)ccc21 (stereo not drawn) | 18.8
CS(=O)(=O)N(CC(=O)Nc1ccc(F)cc1)C1CCCCC1 | 12.6
CCOCCCNC(=O)c1cc(-c2ccc(Br)s2)nc2ccccc12 | 15
CN(Cc1ccco1)S(=O)(=O)c1nnc(NC(=O)c2ccccc2Cl)s1 | 15

Structure (SMILES) | hERG current change (%, negative = inhibition) at 10uM [%]
CC1CCCCC1NC(=O)Cn1cc([N+](=O)[O-])ccc1=O (stereo not drawn) | 7.67
CCOC(=O)C(=CNNc1cccc(Cl)c1)C(=O)OCC | 15.5
COc1ccccc1N1CCN(C(=O)Cn2c(=O)[nH]c3ccsc3c2=O)CC1 | -1.18
CCOc1ccccc1NC(=O)N1CCC(NC(=O)c2ccccc2C)CC1 | -1.06
Cc1nn(C)cc1C1C(C#N)=C(N)N(c2ccc(F)c([N+](=O)[O-])c2)C2=C1C(=O)CCC2 (stereo not drawn) | 11
CC(=O)Nc1ccc(N=Nc2ccccc2)cc1 | 8.44
CCOc1ccc(Nc2nc(N)c3ccccc3n2)cc1.Cl | -41.8
COc1ccc(Cl)cc1NC(=O)CN1CCN(S(=O)(=O)c2ccc(F)cc2)CC1 | -43.8
CC1Cc2ccccc2N1C(=O)CSc1nnc(N)s1 (stereo not drawn) | 13
Cc1ccc(CN2CCN(C3CCCC3)C(CCO)C2)s1 (stereo not drawn) | -22.4
Cc1ccc(-c2nnc(N3CCCCC3)c3ccccc23)cc1S(=O)(=O)N(C)C | -27
Nc1c(NCc2ccccc2)c(=O)c1=O | -6.37
O=C(CC(c1ccccc1)c1cc(Cl)ccc1O)NCCN1CCOCC1 (stereo not drawn) | -42.1
COc1ccc(-n2ccnc2SCC(=O)NCc2ccc3c(c2)OCO3)cc1 | -7.81
CCN(CC(=O)Nc1c(F)cccc1F)C(=O)c1cc(C)nc2ccccc12 | 9.3
O=C(OCC(=O)N1CCN(c2ccccc2)CC1)c1ccccc1[N+](=O)[O-] | -28.8
Cc1ccc2nc(N3CCN(c4ccccc4)CC3)c(C=O)c(=O)n2c1 | 11.5
Cn1c(=O)c([N+](=O)[O-])c(NCc2ccccc2)c2ccccc21 | 9.94
CCOc1ccc(S(=O)(=O)N2CCOCC2)cc1NC(=O)C1CCC1 | 16.3
Cc1ccc([C@@H]2[C@@H]3C(=O)N(C)C(=O)[C@@H]3[C@]3(Cc4ccccc4)C(=O)N(CCO)CC(=O)N23)o1 | 0.221
O=C(c1cnccn1)N1CCN(C/C=C/c2ccccc2)CC1 | -16.6
CCOC(=O)C1(CCCc2ccccc2)CCN(C(=O)CN2C(=O)CSC2=O)CC1 | -4.63
